MBNL1 CUG block: blocks human MBNL1 binding to CUG repeat RNA; TR-FRET MBNL1-His/biotin-(CUG)12 binding, 665/545 ratio; Potency, µM (series often up to 57.5 µM), without a hit: at the top dose activity change, negative = inhibition, actives largely listed as inhibitors; hit rate 0.036% among 280,000; active = well fitted inhibition curve with a large enough effect in the signal ratio, with a control signal flat, not every such curve was filed as active; inconclusive = small, poorly fitted or top-dose-only effect, or effect the other way, or a change in a side signal; inactive = no such curve, though single readings can be large or run the other way; the % refers to the signal ratio; note: potency is the fitted concentration of half-maximal effect; % is set by controls: 0 for no effect and ±100 for the full control effect
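Compound titration spanned 92 nM–58 uM against the MBNL1-His/biotin-(CUG)12 complex. After 60 min at room temperature with 5 nM streptavidin-XL665 and 0.055 ng/ul terbium anti-His, ratiometric 665/545 nm emission (Ex 340 nm) normalized to controls.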
KCNH2 3.1 inh: blocks the human KCNH2 3.1 channel isoform | activity change, % (tested at about 1.8 µM) | AID 720553 | hit rate 0.95% among 340,000 | U2OS KCNH2 3.1, thallium flux FluxOr; hits give low values;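 active = maximum activity change below -70%; inconclusive = maximum activity change from -70% to -50%; inactive = maximum activity change above -50%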;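 note: thallium influx rate constant from kinetic fluorescence after stimulation buffer; % is set by controls: 0 for no effect and ±100 for the full control effect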
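Kinetic fluorescence (2 min after stimulation buffer) measures Tl+ influx through KCNH2 3.1 expressed by viral transduction in U2OS cells; the rate constant is normalized against DMSO controls serving as positive and negative references.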
PLK1 PBD inh: inhibitors of human PLK1 polo-box domain binding; hit rate 2.8% among 360,000; Plk1 PBD binding of FITC phosphopeptide, fluorescence polarization; Potency, µM, for inactives: max response, negative = inhibition, most hits filed as inhibitors; AID 720504; note: potency is the fitted concentration of half-maximal effect; series mostly up to about 57 µM; % is set by controls: 0 for no effect and ±100 for the full control effect; nearly all actives have a fitted effect of over 65% in size
Target sequence (P53350 whole entry, looked up, the tested form may be a part): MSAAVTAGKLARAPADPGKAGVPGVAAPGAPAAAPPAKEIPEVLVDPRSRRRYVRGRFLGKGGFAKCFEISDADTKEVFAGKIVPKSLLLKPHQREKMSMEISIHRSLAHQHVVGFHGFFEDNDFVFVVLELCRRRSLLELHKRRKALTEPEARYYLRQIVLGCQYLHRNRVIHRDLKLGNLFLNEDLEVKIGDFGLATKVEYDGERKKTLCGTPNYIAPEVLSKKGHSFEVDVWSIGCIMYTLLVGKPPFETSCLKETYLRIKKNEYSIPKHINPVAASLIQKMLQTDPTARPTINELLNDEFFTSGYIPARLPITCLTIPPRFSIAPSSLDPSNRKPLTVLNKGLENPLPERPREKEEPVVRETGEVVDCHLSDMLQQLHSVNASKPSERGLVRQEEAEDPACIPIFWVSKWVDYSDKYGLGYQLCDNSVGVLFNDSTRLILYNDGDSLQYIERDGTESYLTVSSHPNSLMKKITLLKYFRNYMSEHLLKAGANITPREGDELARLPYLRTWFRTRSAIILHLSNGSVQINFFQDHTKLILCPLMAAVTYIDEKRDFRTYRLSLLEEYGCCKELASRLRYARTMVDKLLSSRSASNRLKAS
KCNH2 WT inh: inhibitors of human wildtype KCNH2 potassium channel | AID 720551 | hit rate 0.37% among 340,000 | Q12809 | activity change, % at 1.84 µM | U2OS, BacMam KCNH2, thallium flux FluxOr; hits give low values;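 active = maximum activity change below -70%; inconclusive = maximum activity change between -70% and -50%; inactive = maximum activity change above -50%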; note: % is set by controls: 0 for no effect and ±100 for the full control effect
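U2OS cells transduced with wild-type KCNH2 virus are loaded with FluxOr dye for 45 min, and thallium flux is measured in kinetic reads before and after stimulation buffer. Rate constants are normalized to DMSO controls.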
CBFb RUNX1 block: inhibitors of human CBF-beta and RUNX1 interaction; Q01196+Q13951; AlphaScreen CBFb-His/RUNX1-biotin binding, biochemical; Potency, µM (highest dose often 59.8 µM), for the others: at the highest dose activity, negative = inhibition, actives largely listed as inhibitors; 230,000 tested, under 10 active; note: % of control where 0% means no effect
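CBF-beta (His) and RUNX1 (biotin), 30 nM each; 20 min preassociation; + compound, 15 min; + beads 50 ng each (Ni, streptavidin), 90 min; RT; AlphaScreen read.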
VDR inh: blocks the human vitamin D receptor. AID 504847. Potency, µM, without a hit: max response, negative = inhibition, most hits filed as inhibitors. VDR-SRC2-3 peptide fluorescence polarization, 2 h. hit rate 0.93% among 400,000. P11473; note: potency is the fitted concentration of half-maximal effect; % is set by controls: 0 for no effect and ±100 for the full control effect
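Fluorescence polarization assay of small-molecule disruption of VDR binding to coregulator peptide SRC2-3. Compounds and controls pin-transferred, then read after 2 h incubation at ambient room temperature.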
Numbers without * were called inactive; ? = inconclusive; · = no result given; [ ] = another dose, or the depositor's remark. In the library only some 3.8% were active in any assay of this set; here they are far more common. Unless noted, calls come from the whole dose curve; as a rule, active = well fitted curve in the direction sought with a large enough effect; inconclusive = small, poorly fitted or top-dose-only effect, or another doubt; inactive = no such curve, though single readings can be large; an effect the other way counts as inactive or inconclusive.

SMILES	MBNL1 CUG block	KCNH2 3.1 inh	PLK1 PBD inh	KCNH2 WT inh	CBFb RUNX1 block	VDR inh
CCOC(=O)c1cc(-c2nnc(SCC(=O)Nc3ccc(F)cc3)o2)c(C)nc1C	-1%	10	21µM*	5	-2%	?
COC(=O)/C(=C(/F)Sc1cc(C)c(O)c(C)c1)C(F)(F)F	-1%	0	3.8µM*	-3	1%	1%
O=C(Nc1ccccc1C(F)(F)F)c1noc2c1CCCCC2	·	·	·	·	·	-3%
CN(C)c1ccc(/C=C/C=C2/SC(=S)N(c3ccccc3)C2=O)cc1	?	-37	-3%	-27	·	42%
Cc1ccc(OCc2nc(-c3ccc(C(=O)NCc4ccc(OC(C)C)cc4)cc3)oc2C)cc1	·	·	·	·	·	10%
O=C(OCCN1CCOCC1)c1ccc(O)cc1	-10%	7	2%	-1	·	-3%
COc1ccccc1NS(=O)(=O)c1cc(N)ccc1N1CCCCC1	0%	0	3µM*	·	-24%	-15%
COc1ccc(N2CCN(CCCNC(=O)c3nnc(Cc4ccc(F)cc4)o3)CC2)cc1	·	·	·	·	·	21%
CCS(=O)(=O)CCSc1nc2ccccc2o1	9%	7	-4%	3	8%	7%
CC(=O)c1cccc(NC(=O)c2ccc3nc(C(C)C)oc3c2)c1	·	·	·	·	·	-7%
O=c1cnnc(N/N=C/c2ccccn2)[nH]1	-4%	6	21µM*	-7	-27%	?
COc1cc2c(cc1OC)C(COc1ccc(F)cc1)N(C(=O)c1ccc(S(=O)(=O)N3CCCC3)cc1)CC2 (stereo unspecified)	·	·	·	·	·	7%
COc1ccc(C(=O)Nc2ccc(-c3n[nH]c(=S)o3)cc2)cc1OC	-4%	-12	12µM*	-1	·	?
O=C(O)c1cc([N+](=O)[O-])ccc1NCc1ccccc1Cl	?	1	24µM*	2	-8%	-27%
COc1cc(C=NCc2ccccc2)ccc1O	·	15	3%	3	·	·
COc1cc(NC(=O)CN(C)S(=O)(=O)c2ccc3[nH]c4c(c3c2)CCCC4)cc(OC)c1OC	·	·	·	·	·	7%
Cc1ccc(N(C(C)C(=O)Nc2cccc(N(C)S(C)(=O)=O)c2)S(C)(=O)=O)cc1 (stereo unspecified)	-4%	5	-14%	-7	2%	8%
CC1CCc2c(sc3nc(CN4CCN(S(=O)(=O)c5ccccc5[N+](=O)[O-])CC4)[nH]c(=O)c23)C1 (stereo unspecified)	?	-73*	3%	-12	2%	3%
C1=C(c2ccc(-c3ccccc3)cc2)Nc2ncnn2C1c1ccco1 (stereo unspecified)	41%	-13	4.7µM*	-12	-2%	1%
N#Cc1ccc2sn(-c3ccccc3)c(=O)c2c1	·	-6	2.7µM*	-5	·	·
O=C(O)CCn1cc(/C=C\C(=O)c2ccc(Cl)cc2)c(-c2cccc(Br)c2)n1	-8%	2	24µM*	-1	3%	50µM*
O=C1NC2(CCCCCC2)C(=O)N1Cc1ccc(F)cc1Cl	-3%	-127*	2%	-3	·	18%
COc1cccc([C@@H]2Oc3ccc(OC)cc3C(=O)[C@H]2OC(=O)NS(=O)(=O)c2ccc(F)cc2)c1	·	·	·	·	-9%	-4%
COc1ccc2ccccc2c1C1CC(=O)N2CN(C)CSC2=C1C#N (stereo unspecified)	-8%	7	7.5µM*	8	-11%	25µM*
CCN(C(=O)CSc1ncc(S(=O)(=O)c2ccc(C)c(Cl)c2)c(=O)[nH]1)c1cccc(C)c1	·	·	·	·	·	7%
SMILES	MBNL1 CUG block	KCNH2 3.1 inh	PLK1 PBD inh	KCNH2 WT inh	CBFb RUNX1 block	VDR inh
CC(NC(=O)c1ccc(S(=O)(=O)C(F)F)cc1)c1ccccc1 (stereo unspecified)	-9%	0	24µM*	20	?	-21%
O=C(NNS(=O)(=O)c1ccc([N+](=O)[O-])cc1)C(=O)Nc1cccc(C(=O)O)c1	?	14	?	-112*	·	5%
CCc1nc2ccc(C(=O)NCCc3ccc(OC)c(OC)c3)cc2nc1CC	18%	-6	?	3	·	-6%
CCOC(=O)c1cc2c(=O)c3cc(C)ccc3oc2nc1C	77%	3	5.3µM*	-4	·	?
N#C/C(=C\c1ccc([N+](=O)[O-])cc1)C(=O)NCCCn1ccnc1	?	10	-29%	2	4%	-9%
S=C(c1ccc(N2CCCC2)cc1)N1CCCCC1	8%	-1	8.4µM*	-9	?	-20%
OCC1(Cc2ccccc2)CCN(Cc2ccc(-c3ccco3)cc2)CC1	-5%	-85*	-22%	-11	3%	-9%
CCn1c(SCC(=O)NCc2ccco2)nnc1-c1cccs1	-4%	-74*	-8%	9	-20%	1%
CCCCN(CC)CCNC(=O)c1c(C)oc2ncnc(N3CCOCC3)c12	·	·	·	·	·	3%
CCOc1ccc(CNC(=O)Cn2ccc3cc(S(=O)(=O)N4CCCC4)ccc32)cc1	-2%	1	27µM*	5	·	-14%
O=c1cc2c(nn1Cc1ccc(Cl)cc1)-c1ccccc1CC2	20%	-95*	-3%	-8	-3%	-1%
CCOC(=O)c1sc(N)c(C(N)=O)c1C	4%	0	24µM*	-5	6%	-6%
CC(C)c1ccc(NC(=O)CSc2nc(=O)n(Cc3ccccn3)c3c2CCC3)cc1	·	·	·	·	·	4%
Clc1ccc2c(SCC3CO3)c3ccccc3nc2c1 (stereo unspecified)	·	·	-26%	17	·	40µM*
CC(=O)Oc1ccc2oc(-c3ccccc3)c(C(N)=O)c2c1	26%	-21	27µM*	-19	8%	?
COc1ccc(Nc2nnc(SC(C(=O)Nc3cc(C)ccc3C)c3ccccc3)s2)cc1 (stereo unspecified)	1%	-6	-10%	1	-1%	-15%
O=C(Nc1c2c(nn1-c1ccc(Cl)cc1)CS(=O)(=O)C2)c1ccc(Br)cc1	·	·	·	·	·	7%
S=C(Nc1ccc2cn[nH]c2c1)Nc1ccc(Cl)cc1Cl	8%	4	15µM*	8	-12%	?
CCN(CC)C(=O)Cn1cc(SCC(=O)Nc2cccc(F)c2)c2ccccc21	·	·	·	·	·	-12%
C=C1C(=O)C=C2CN(C(=O)c3ccccc3)[C@@](Cc3ccc(F)cc3)(C(=O)OC)[C@@H]12	-14%	59	17µM*	-2	5%[2.36 µM]	?
